PLCg1 inh = blocks human PLC-gamma1 enzyme activity | P19174 | purified PLC-gamma1, fluorogenic substrate, fluorescence | inhibition, % at 12.2 µM | 370,000 compounds, 0.84% hits | AID 720700
LEDGF integ inh = blocks HIV-1 LEDGF/p75-dependent DNA integration; TR-FRET IN-LEDGF/p75 DNA integration, Eu/Cy5; inhibition, % at 3.7 µM; 370,000 compounds, 0.64% hits;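 active = inhibition above the screen-wide mean plus 3 SD, cut at about 13% in these data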;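 also: signal is the Cy5 over europium emission ratio at 671 and 618 nm; 0% = plate median of compound wells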
UHRF1 MBD2 ctr = blocks human UHRF1 binding to methylated DNA; AID 687016; UHRF1 binding to methylated oligo, TR-FRET; inhibition, % at 4.4 µM; Q96T88; 370,000 compounds, 0.75% hits; in the data active = inhibition above about 21%;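 also: UHRF1 SRA domain binding a hemimethylated CpG hairpin DNA probe; 0% = median of test compound wells and 100% = reference inhibitor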
PLC-beta3 inh = inhibitors of human phospholipase C beta3 | Q01970 | Purified PLC-beta3, fluorogenic substrate, fluorescence | inhibition, % at 12.2 µM | 370,000 compounds, 0.18% hits; in the data active = inhibition above about 11%;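 also: 0% = median of compound wells on plate and 100% = full blocker control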
MBD2 DNA inh = blocks human MBD2 binding to methylated DNA. Q9UBB5. TR-FRET, MBD2 binding to methylated oligonucleotide. inhibition, % at 4.4 µM. 370,000 compounds, 0.31% hits; in the data active = inhibition above about 13%
Target sequence (Q9UBB5 whole entry, looked up): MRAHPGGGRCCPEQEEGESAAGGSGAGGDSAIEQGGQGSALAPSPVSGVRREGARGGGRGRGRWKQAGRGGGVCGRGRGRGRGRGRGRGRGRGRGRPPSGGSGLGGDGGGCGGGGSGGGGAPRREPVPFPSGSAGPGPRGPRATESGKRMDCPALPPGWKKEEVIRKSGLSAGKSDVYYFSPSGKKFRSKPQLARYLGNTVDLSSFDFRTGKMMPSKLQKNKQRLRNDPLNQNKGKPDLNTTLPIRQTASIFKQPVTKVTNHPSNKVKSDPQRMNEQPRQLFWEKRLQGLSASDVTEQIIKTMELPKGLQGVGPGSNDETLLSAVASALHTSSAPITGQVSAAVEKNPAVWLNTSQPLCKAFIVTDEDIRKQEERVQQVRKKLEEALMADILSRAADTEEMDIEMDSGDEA
PLCg1 ctr = PLC-gamma1 inhibition, counter-screen for PLC-beta3 hits | shares compounds with PLCg1 inh | purified PLC-gamma1, fluorogenic substrate, fluorescence | inhibition, % at 12.3 µM | 3,300 compounds, 3.1% hits
PLCbeta3 conf = confirmation of human PLC-beta3 inhibitors. purified PLC-beta3, fluorogenic substrate fluorescence. 3,300 compounds, 1% hits. shares compounds with PLCg1 inh. inhibition, % at 12.3 µM; in the data active = inhibition above about 11%
* = called active by the depositor; x = no result shown. Rows were chosen to be rich in hits. Some 2.4% of all compounds tested hit in one or more screens of this group. Rule as the data show it, unless noted: active = inhibition above about 9.5%; inactive = the rest.

SMILES	PLCg1 inh	LEDGF integ inh	UHRF1 MBD2 ctr	PLC-beta3 inh	MBD2 DNA inh	PLCg1 ctr	PLCbeta3 conf
CC(=O)Nc1ccc(SC[C@H](Cc2ccccc2)N2CC[C@@H](C(C)(C)C)CCC2=O)cc1	11*	4	2	3	-6	3	3
O=C(N/N=C/c1cccnc1)c1cc(-c2ccccc2)nc2ccccc12	-4	1	-4	-16	-4	x	x
CCc1ccc(C(=O)NC(=S)Nc2ccc(N3CCOCC3)cc2)cc1	-1	-3	2	-2	-5	x	x
Cc1ccc(C)c(N2CCN(S(=O)(=O)c3ccc4[nH]c(=O)c(=O)[nH]c4c3)CC2)c1	17*	4	1	0	3	-1	-4
COc1ccc(C=C(C#N)C(=O)c2ccccc2)cc1	-10	1	2	-23	3	x	x
CCOc1ccc2nc(C)cc(Nc3cccc([N+](=O)[O-])c3)c2c1	11*	3	5	8	-2	-2	-1
COc1cc(C(=O)NCC2(N(C)C)CCCCC2)ccc1OCc1ccccc1	13*	4	4	7	-6	0	3
COC[C@@H](OC(C)=O)[C@H]1OCc2ccccc2[C@@H]1/C=C/c1ccccc1	-3	-1	4	-7	-1	x	x
Cc1cc(C(=O)OCC(=O)c2cccc([N+](=O)[O-])c2)c2ccccc2n1	9	0	5	14*	2	-6	-2
C=CCN1C(=O)[C@@H](CC(=O)NCC2CCCCC2)[C@]2(C(=O)OCC)CCCCC/C=C/12	7	3	-3	6	-2	x	x
CN(C)c1nc(SCCOC(=O)COc2ccc(Cl)cc2Cl)nc(N(C)C)n1	9.9*	2	3	2	2	-8	-6
CCOC(=O)C1=NOC(C(=O)NC2CCCC2)(C(=O)C2CC2)C1 (stereo not drawn)	-2	-4	2	-2	-1	x	x
Cn1cc(/C=N/NC(N)=S)c2ccccc21	10*	-1	-2	4	-2	1	5
CCC[C@H]1[C@@H](OC(=O)NCc2ccc(C(F)(F)F)cc2)CC[C@@]23CCCN2C(=O)CCC[C@@H]13	2	-2	0	2	5	x	x
O=S(=O)(CC1NCCc2ccccc21)NCCc1ccccc1 (stereo not drawn)	1	-3	1	0	3	x	x
O=C(Nc1cccc(F)c1)c1ccc(S(=O)(=O)N2CCOCC2)cc1	10*	3	3	9	3	2	7
CCOc1ccccc1C(=O)N/N=C/c1cccc2cccnc12	14*	-2	-1	7	3	-7	-1
C=C(C)c1ccccc1NC(=O)CCN1C(=O)c2ccccc2S1(=O)=O	9.6*	5	4	1	0	-1	2
COc1cccc(/C=C2\CC3(OC(=O)c4ccccc4)CCCN2C3)c1 (stereo not drawn)	1	0	3	1	-3	x	x
N#Cc1c(NC(=O)CSc2nnnn2C2CCCCC2)sc2c1CCCC2	10*	3	2	3	-2	-6	3
CN(C)c1ccc(N2C(=O)CC(c3ccccc3)CC2=O)cc1	0	1	0	-4	-4	x	x
CCOC(=O)C1(CCCc2ccccc2)CCN(C(=O)C(C)n2cncn2)CC1 (stereo not drawn)	9.5*	3	8	-48	1	-5	3
COC(=O)[C@H]1C[C@@]2(O)CN(S(=O)(=O)c3ccc(C)cc3)C[C@@]2(OC(=O)NC2CCCC2)C[C@H]1C(=O)OC	9.7*	3	24*	3	13	-9	-4
COc1ccc(C(=O)CSc2nnc(-c3cccs3)o2)cc1OC	-2	0	13	0	6	x	x
CCOC(=O)CSc1nnc(Cn2c(=O)sc3ccccc32)n1-c1ccccc1C	8	4	1	11*	1	9.5*	-1
C/C(=N\Nc1ccc(F)cc1F)c1ccccc1O	12*	5	1	2	-4	-6	-5
COC(=O)[C@]12C[C@H](CC(=O)NCc3cccc(C(F)(F)F)c3)C(=O)N(CCc3ccc(OC)c(OC)c3)C1=C[C@H](C(C)C)O[C@@H]2C1CC1	1	-3	-3	1	-1	x	x
CC(CCCC(C)(C)O)NC(=O)c1ccc(OC2CCN(C(=O)C3CC3)CC2)cc1 (stereo not drawn)	3	5	0	-3	0	x	x
